# Test results as given in PubChem BioAssay (EPA / NIEHS).
# Values joined by “and” are separate entries in the source; they are usually repeats but may differ in a detail not shown here. Equal entries are not always repeated. Records with an inconclusive call do not appear. The source holds several records for some structures; these can differ, active in one and inactive in another. Active and inactive are the calls of the source. The calls were made as follows, unless noted: active = hit-call score of the fitted dose curve at least 0.9, where 1 is the maximum; inconclusive = response in the unintended direction; inactive = score below 0.9.
# Tests used:
# [1] = biological target: human Peroxisome Proliferator-activated Receptor alpha (PPARa), PPARA (gene 5465) (UniProt Q07869); assay: ATG_PPARa_TRANS: Attagene TRANS-FACTORIAL HepG2 Assay for human Peroxisome Proliferator-activated Receptor alpha (PPARa) (AID 2283001)
# Method in brief: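 HepG2 cells transiently transfected with multiplexed GAL4-UAS reporter units and chimeric NR-Gal4 constructs were dosed for 24 h. Reporter mRNA was measured by RT-PCR with fluorescent labelling and capillary electrophoresis; gain of signal fitted against DMSO.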
# [2] = read-out: Intercellular Adhesion Molecule 1 (ICAM1), ICAM1 (gene 3383); assay: BSK_3C_ICAM1: BioMAP Diversity Plus: 3C Assay for Intercellular Adhesion Molecule 1 (ICAM1) Biomarker Activity (AID 2283003; active = hit-call score of the fitted dose curve at least 0.9, where 1 is the maximum; inactive = score below 0.9); details: primary human endothelial cells (HUVEC); actives raise or lower the signal
# Method in brief: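 Primary human umbilical vein endothelial cells in the BioMAP 3C system were exposed to chemicals for 24 h, then ICAM-1 was quantified by ELISA. Activity was fitted bidirectionally against the DMSO negative control baseline.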
# [3] = BSK_3C_Proliferation: Cell Proliferation Assessment in the BioMAP Diversity Plus: 3C Assay (AID 2283006; active = hit-call score of the fitted dose curve at least 0.9, where 1 is the maximum; inactive = score below 0.9;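 as to AC50: potency may reflect either rise or fall in cell number versus DMSO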); details: primary human endothelial cells (HUVEC)
# Method in brief: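 Human umbilical vein endothelial cells were grown sub-confluent and exposed to chemical for 48 h, then fixed with 10% TCA and stained with 0.1% sulforhodamine B; absorbance at 560 nm gave relative cell number, fitted bidirectionally against DMSO baseline.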
# [4] = biological target: Peroxisome proliferator-activated receptor gamma (Homo sapiens) (UniProt P37231); assay: ATG_PPARg_TRANS: Attagene TRANS-FACTORIAL HepG2 Assay for human Peroxisome Proliferator-activated Receptor-gamma (PPARg) (AID 2283007)
# Method in brief: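 Chimeric NR-Gal4 transactivation is measured in transiently transfected HepG2 cells by reporter mRNA induction at 24 h. Detection uses RT-PCR with fluorescent labelling and capillary electrophoresis; DMSO defines baseline.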
# [5] = biological target: Nuclear receptor subfamily 1 group I member 2 (Homo sapiens) (UniProt O75469); assay: ATG_PXR_TRANS: Attagene TRANS-FACTORIAL HepG2 Assay for human Pregnane X Receptor (PXR) (AID 2283008)
# Method in brief: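 Read-out is fluorescence of labelled reporter cDNA fragments separated by capillary electrophoresis after RT-PCR and HpaI digestion. Source: HepG2 cells carrying PXR-GAL4/UAS reporter constructs, treated 24 h; activity fitted upward relative to DMSO.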
# [6] = biological target: human Peroxisome Proliferator-activated Receptor delta (PPARd), PPARD (gene 5467) (UniProt Q03181); assay: ATG_PPARd_TRANS: Attagene TRANS-FACTORIAL HepG2 Assay for human Peroxisome Proliferator-activated Receptor delta (PPARd) (AID 2283002)
# Method in brief: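 Measured quantity: GAL4-UAS reporter transcript induction in HepG2 after 24 h chemical dosing, with NR-Gal4 chimeras supplied by transient transfection. Detection by RT-PCR and capillary electrophoresis; upward fit against DMSO.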
# [7] = biological target: human Retinoic Acid Receptor beta (RARb), RARB (gene 5915) (UniProt P10826); assay: ATG_RARb_TRANS: Attagene TRANS-FACTORIAL HepG2 Assay for human Retinoic Acid Receptor beta (AID 2283004)
# Method in brief: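 HepG2, transient MRTU transfection, NR–Gal4 chimera, 24 h treatment; RT-PCR plus CE fluorescence detection of reporter mRNA; gain of signal vs DMSO.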
# [8] = biological target: Retinoic acid receptor alpha (Homo sapiens) (UniProt P10276); assay: ATG_RARa_TRANS: Attagene TRANS-FACTORIAL HepG2 Assay for human Retinoic Acid Receptor alpha (RARa) (AID 2283005)
# Method in brief: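 HepG2 cells transiently transfected with multiple reporter units expressing chimeric RARα-GAL4 fusion, with GAL4-UAS-driven reporters. After 24 h compound exposure, reporter mRNA induction quantified by RT-PCR and capillary electrophoresis with fluorescent labeling; gain-of-signal fitted relative to DMSO control.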
# [9] = biological target: human Retinoic Acid Receptor gamma (RARg), RARG (gene 5916) (UniProt P13631); assay: ATG_RARg_TRANS: Attagene TRANS-FACTORIAL HepG2 Assay for human Retinoic Acid Receptor gamma (RARg) (AID 2283009)
# Method in brief: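 HepG2 cells transiently transfected with multiplexed reporter units expressing chimeric RARg-GAL4 and GAL4-UAS-driven reporters; 24 h compound exposure. Reporter mRNA quantified by RT-PCR with fluorescent labelling and capillary electrophoresis; gain-of-signal fitted relative to DMSO baseline.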
# Peroxisome proliferator-activated receptor gamma (Homo sapiens), sequence (P37231 whole entry, looked up, the tested form may be a part): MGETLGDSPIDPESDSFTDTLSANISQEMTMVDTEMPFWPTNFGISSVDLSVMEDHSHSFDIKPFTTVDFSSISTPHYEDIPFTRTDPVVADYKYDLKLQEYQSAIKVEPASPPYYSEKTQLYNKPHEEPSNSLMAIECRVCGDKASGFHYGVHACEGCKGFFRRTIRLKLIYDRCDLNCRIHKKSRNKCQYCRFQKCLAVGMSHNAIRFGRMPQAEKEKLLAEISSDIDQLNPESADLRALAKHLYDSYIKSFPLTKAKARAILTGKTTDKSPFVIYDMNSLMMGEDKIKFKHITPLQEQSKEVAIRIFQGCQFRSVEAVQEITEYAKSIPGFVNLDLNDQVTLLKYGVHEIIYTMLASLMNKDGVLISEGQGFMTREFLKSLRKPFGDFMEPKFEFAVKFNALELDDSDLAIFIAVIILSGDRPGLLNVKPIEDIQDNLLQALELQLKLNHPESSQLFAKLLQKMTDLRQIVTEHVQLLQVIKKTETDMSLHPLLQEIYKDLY
# human Peroxisome Proliferator-activated Receptor delta (PPARd), PPARD (gene 5467), sequence (Q03181 whole entry, looked up, the tested form may be a part): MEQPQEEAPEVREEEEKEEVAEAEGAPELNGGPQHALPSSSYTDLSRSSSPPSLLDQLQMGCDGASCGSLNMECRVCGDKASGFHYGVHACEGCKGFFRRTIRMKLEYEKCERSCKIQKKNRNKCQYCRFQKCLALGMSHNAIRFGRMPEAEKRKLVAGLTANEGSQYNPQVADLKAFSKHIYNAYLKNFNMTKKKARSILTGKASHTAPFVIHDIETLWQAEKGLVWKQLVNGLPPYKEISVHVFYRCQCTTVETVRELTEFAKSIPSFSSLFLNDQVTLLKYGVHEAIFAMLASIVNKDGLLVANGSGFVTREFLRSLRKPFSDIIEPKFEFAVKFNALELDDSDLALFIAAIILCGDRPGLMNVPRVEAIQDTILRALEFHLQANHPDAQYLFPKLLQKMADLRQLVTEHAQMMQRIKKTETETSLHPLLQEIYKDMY
# human Retinoic Acid Receptor gamma (RARg), RARG (gene 5916), sequence (P13631 whole entry, looked up, the tested form may be a part): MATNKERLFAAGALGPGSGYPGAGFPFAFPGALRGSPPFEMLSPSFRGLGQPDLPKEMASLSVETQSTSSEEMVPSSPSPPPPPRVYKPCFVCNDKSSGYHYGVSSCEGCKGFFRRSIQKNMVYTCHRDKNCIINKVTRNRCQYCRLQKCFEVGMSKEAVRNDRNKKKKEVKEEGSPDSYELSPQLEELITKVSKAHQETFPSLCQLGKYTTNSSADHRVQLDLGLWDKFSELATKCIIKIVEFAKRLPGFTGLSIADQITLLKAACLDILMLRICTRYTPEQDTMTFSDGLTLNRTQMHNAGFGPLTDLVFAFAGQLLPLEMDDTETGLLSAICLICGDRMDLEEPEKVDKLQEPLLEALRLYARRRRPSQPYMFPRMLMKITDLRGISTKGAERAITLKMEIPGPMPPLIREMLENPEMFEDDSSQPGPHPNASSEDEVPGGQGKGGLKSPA
# Retinoic acid receptor alpha (Homo sapiens), sequence (P10276 whole entry, looked up, the tested form may be a part): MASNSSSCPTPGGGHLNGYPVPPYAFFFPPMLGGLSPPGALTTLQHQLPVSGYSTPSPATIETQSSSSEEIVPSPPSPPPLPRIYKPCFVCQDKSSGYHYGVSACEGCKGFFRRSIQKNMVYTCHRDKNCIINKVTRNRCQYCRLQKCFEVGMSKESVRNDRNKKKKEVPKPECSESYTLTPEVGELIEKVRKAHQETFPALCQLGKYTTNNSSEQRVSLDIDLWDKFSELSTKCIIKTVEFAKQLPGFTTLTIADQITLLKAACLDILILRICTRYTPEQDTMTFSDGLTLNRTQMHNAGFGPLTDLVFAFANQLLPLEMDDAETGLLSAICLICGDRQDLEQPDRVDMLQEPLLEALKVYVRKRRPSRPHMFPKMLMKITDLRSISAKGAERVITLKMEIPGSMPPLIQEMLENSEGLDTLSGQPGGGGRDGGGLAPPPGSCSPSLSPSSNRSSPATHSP
# Nuclear receptor subfamily 1 group I member 2 (Homo sapiens), sequence (O75469 whole entry, looked up, the tested form may be a part): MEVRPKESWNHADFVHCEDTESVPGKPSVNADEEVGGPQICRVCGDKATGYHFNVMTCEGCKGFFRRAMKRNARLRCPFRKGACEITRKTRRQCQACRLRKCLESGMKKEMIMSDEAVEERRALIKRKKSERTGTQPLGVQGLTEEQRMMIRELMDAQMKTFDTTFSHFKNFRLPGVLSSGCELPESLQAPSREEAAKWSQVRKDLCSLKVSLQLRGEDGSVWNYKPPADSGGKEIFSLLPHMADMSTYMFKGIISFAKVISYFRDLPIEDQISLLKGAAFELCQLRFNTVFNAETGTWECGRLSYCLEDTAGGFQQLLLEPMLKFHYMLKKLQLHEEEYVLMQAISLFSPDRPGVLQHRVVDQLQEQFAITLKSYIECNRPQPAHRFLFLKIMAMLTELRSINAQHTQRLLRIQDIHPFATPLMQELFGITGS
# human Retinoic Acid Receptor beta (RARb), RARB (gene 5915), sequence (P10826 whole entry, looked up, the tested form may be a part): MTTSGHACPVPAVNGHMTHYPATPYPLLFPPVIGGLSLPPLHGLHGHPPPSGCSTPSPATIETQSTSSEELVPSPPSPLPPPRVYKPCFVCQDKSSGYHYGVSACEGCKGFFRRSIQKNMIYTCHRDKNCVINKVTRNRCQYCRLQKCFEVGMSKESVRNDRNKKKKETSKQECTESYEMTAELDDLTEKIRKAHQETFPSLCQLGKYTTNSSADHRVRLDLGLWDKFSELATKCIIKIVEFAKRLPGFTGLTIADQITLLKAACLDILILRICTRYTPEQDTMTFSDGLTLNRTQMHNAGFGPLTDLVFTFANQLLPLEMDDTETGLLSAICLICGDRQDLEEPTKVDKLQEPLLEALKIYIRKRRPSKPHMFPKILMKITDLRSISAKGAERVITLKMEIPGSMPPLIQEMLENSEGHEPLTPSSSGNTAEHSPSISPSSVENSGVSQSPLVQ
# human Peroxisome Proliferator-activated Receptor alpha (PPARa), PPARA (gene 5465), sequence (Q07869 whole entry, looked up, the tested form may be a part): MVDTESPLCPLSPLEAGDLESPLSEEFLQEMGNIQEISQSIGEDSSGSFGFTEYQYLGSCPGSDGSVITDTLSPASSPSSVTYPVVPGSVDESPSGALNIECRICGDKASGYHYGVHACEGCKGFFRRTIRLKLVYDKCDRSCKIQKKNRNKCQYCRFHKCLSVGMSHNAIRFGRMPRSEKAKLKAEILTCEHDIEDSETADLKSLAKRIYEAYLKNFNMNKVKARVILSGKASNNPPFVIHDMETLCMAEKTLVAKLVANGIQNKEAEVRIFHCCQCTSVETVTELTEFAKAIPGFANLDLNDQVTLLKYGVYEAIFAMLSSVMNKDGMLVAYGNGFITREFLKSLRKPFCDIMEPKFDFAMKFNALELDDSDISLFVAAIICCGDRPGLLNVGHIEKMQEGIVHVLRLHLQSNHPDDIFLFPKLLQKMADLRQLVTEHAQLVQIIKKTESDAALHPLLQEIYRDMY
Structure (SMILES),outcome [1],outcome [2],outcome [3],outcome [4],outcome [5],outcome [6],AC50 [3],outcome [7],outcome [8],AC50 [5],outcome [9],AC50 [4]
CCCN(CCC)C(=O)SCC,inactive,inactive,inactive,inactive,inactive,,,,,,,
CC(=O)S[C@@H]1CC2=CC(=O)CC[C@]2(C)[C@H]2CC[C@@]3(C)[C@@H](CC[C@@]34CCC(=O)O4)[C@H]12,inactive,inactive,,inactive,inactive,inactive,28 µM (active),,,,,
CCCOC(=O)NCCCN(C)C,inactive,inactive,inactive,inactive,,,,inactive,inactive,,,
CC1(C)C(C=C(Cl)Cl)C1C(=O)OCc1cccc(Oc2ccccc2)c1 (centres undefined),inactive,inactive,,,,,4.29 µM (active),,,20.2 µM (active),,
CCCCOC(=O)[C@@H](C)Oc1ccc(Oc2ccc(C(F)(F)F)cn2)cc1,inactive,inactive,inactive,inactive,inactive,,,inactive,inactive,,inactive,
COC(=O)CSc1cc(N=c2sc(=O)n3n2CCCC3)c(F)cc1Cl,inactive,inactive,inactive,,inactive,,,,,,,27.4 µM (active)
C[C@]12CC[C@@H]3c4ccc(O)cc4C[C@@H](CCCCCCCCCS(=O)CCCC(F)(F)C(F)(F)F)[C@H]3[C@@H]1CC[C@@H]2O (some centres undefined),,inactive,,inactive,,inactive,2.05 µM (active),inactive,,494 nM (active) [middle of 4 runs],,
S=C(S)NCCNC(=S)S.[Mn+2].[S-]C([S-])=NCCN=C([S-])[S-].[Zn+2],inactive,inactive,inactive,inactive,inactive,,,,,12 µM (active) and 18.7 µM (active),,
C#C[C@]1(O)CC[C@H]2[C@@H]3CCC4=CC(=O)CC[C@@H]4[C@H]3CC[C@@]21CC,inactive,inactive,,inactive,inactive,inactive,16 µM (active),,,9.53 µM (active),,
C#CCOC(=O)[C@@H](C)Oc1ccc(Oc2ncc(Cl)cc2F)cc1,inactive,inactive,inactive,inactive,,inactive,,,,,inactive,
CCOC(=O)C(C)Oc1ccc(Oc2cnc3cc(Cl)ccc3n2)cc1 (centres undefined),inactive,inactive,inactive,inactive,inactive,,,,,,inactive,
COC(=O)c1ccc(CNS(C)(=O)=O)cc1S(=O)(=O)NC(=O)Nc1nc(OC)cc(OC)n1,inactive,inactive,inactive,inactive,inactive,,,inactive,,,,
CCN(Cc1c(F)cccc1Cl)c1c([N+](=O)[O-])cc(C(F)(F)F)cc1[N+](=O)[O-],,inactive,,inactive,,inactive,12.9 µM (active),inactive,inactive,3.41 µM (active),inactive,
CSC(=O)c1cccc2nnsc12,inactive,inactive,inactive,inactive,,,,,,,inactive,
